The campaign covered roughly 340,000 compounds. About 3,300 (0.97%) were called active. Not shown: some 9% with an inconclusive outcome. The call rests on the fitted dose curve; in most records, active means well fitted inhibition curve with a large enough effect; inconclusive means small, poorly fitted or top-dose-only effect, or effect the other way; inactive means flat fitted curve, though single readings scatter. Some of the results follow.
Assay: qHTS Assay for Modulators of miRNAs and/or Inhibitors of miR-21; further: nearly all actives have a fitted effect of over 55% in size
Conditions: HeLa miR-21-FLuc reporter, luciferase luminescence, 48 h; actives lower the signal
Outline: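 Using DMEM plus 10% FBS, HeLa miR-21-FLuc cells are incubated with test compounds (final up to about 40uM) for 48 hours; firefly luciferase signal is then imaged following reagent-mediated lysis.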
Potency means the concentration at half of the fitted maximal effect.

Potency, active:
O=c1cccccc1NN=C1CCCCCC1 3.29 µM
c1ccc2c(COn3nnc4ccccc43)cccc2c1 2.61 µM
COc1cc(/C=N/O)ccc1OCc1ccc(Cl)cc1 0.369 µM
Clc1ccc(COn2nnc3ccccc32)c(Cl)c1 2.61 µM
CCOC(=O)N/N=C1\CCc2ccccc21 11.7 µM
COc1ccc(-n2cnc3cc(NCc4ccco4)ccc32)cc1 14.7 µM
CCN1CCN(Cc2ccc(NC(=O)Nc3ccccc3Cl)cc2)CC1 1.31 µM
CC1CCN(C(=O)Cn2nnc(-c3cccs3)n2)CC1 7.36 µM
O=c1oc2ccccc2cc1-c1ccccc1 16.5 µM
C=CCn1c(=O)c(C(=O)Nc2ccccc2S(N)(=O)=O)c(O)c2ccccc21 4.65 µM
Cc1cc(NC(=S)Nc2ccc(C)c(Cl)c2)n[nH]1 7.36 µM
Cc1ccc(-c2nnc3ccccc3c2C(=O)Nc2ccc(F)cc2)cc1 6.56 µM
CC(C)(C)c1ccc(/C=C/C(=O)N2CCOCC2)cc1 6.56 µM
COC(=O)C1C(=O)c2c([nH]c(C(=O)OC3CCCC3)c2C)CC1C (stereo not drawn) 1.47 µM
CCc1ccc(OCC(=O)O/N=C(\N)c2ccncc2)c(Br)c1 4.65 µM
COc1ccccc1OCCCOc1ccc(C)cc1Br 14.7 µM
COc1ccc(Br)c(-c2nnc(CS(=O)(=O)c3ccccc3)o2)c1 14.7 µM
O=C(O)c1cccc(N/N=C/c2cc(Br)cc(Br)c2O)c1 5.21 µM
CNC(=O)c1sc(-c2ccc(Cl)cc2)nc1C 6.56 µM
CN1N=C(C(=O)Nc2ccc3c(c2)CCC3)CCC1=O 9.27 µM
COc1ccc(NC(=O)c2ccc(Br)o2)cc1 4.14 µM
Clc1ccc2nc(N3CCCCC3)sc2c1 2.07 µM
CC(=O)c1ccc(NC(=O)c2ccc(C)c(Br)c2)cc1 0.826 µM
CC(=O)Nc1ccccc1C(=O)C(=O)Nc1ccc(C)c(F)c1 2.33 µM
Cc1cccc(N(CC(=O)Nc2ccc(-c3nc4ccc(C)cc4s3)cc2)S(C)(=O)=O)c1 4.14 µM
Cc1cc(C=C2C(=O)c3ccccc3C2=O)c(C)n1-c1cccc(C(=O)O)c1 11.7 µM
COC(=O)c1c(C)[nH]c(C(=O)OCc2ccc(F)cc2)c1C 2.07 µM
S=C(c1ccc(-c2ccccc2Cl)o1)N1CCCCC1 3.29 µM

Reference: PubChem BioAssay AID2289 (National Center for Advancing Translational Sciences (NCATS), 2010)
